# ELG1 repair inh = blocks ELG1-dependent DNA repair in HEK293T cells; HEK293T ELG1-luciferase reporter, luminescence, 16 h; DNA damage induced by 5-fluorouridine; Potency, µM (top dose mostly 46.1 µM), usual class: inhibitors; 330,000 compounds, 2.3% hits; AID 504467; note: nearly all actives have a fitted effect of over 55% in size
#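 Step one: seed 2,000 cells per well. Step two: pin-transfer compound or DMSO alongside 5-fluorouridine. Step three: incubate 16 hr, 37 °C, 5% CO2. Step four: add ONE-Glo, wait 30 min, read luminescence.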
# ELG1 genotoxic = inducers of genotoxicity in HEK293T ELG1-luciferase cells. HEK293T ELG1-luciferase reporter, luminescence, 16 h. 330,000 compounds, 1.3% hits. Potency, µM (highest dose often 46 µM), usual class: activators; note: nearly all actives have a fitted effect of over 60% in size
#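 Genotoxicity was scored as increased ELG1-luciferase reporter signal, measured by ONE-Glo luminescence (30 min, room temperature). Compound or vehicle exposure of the HEK293T reporter cells lasted 16 hr at 37°C.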
# FLuc modulator = counter-screen for miR-21 project: firefly luciferase inhibitors or activators; purified FLuc, Km substrates, luminescence inhibition; Potency, µM (doses to about 57.5 µM), hits mostly inhibitors; 360,000 compounds, 6.9% hits; AID 588342; note: nearly all actives have a fitted effect of over 55% in size
# Target sequence (P08659 whole entry, looked up): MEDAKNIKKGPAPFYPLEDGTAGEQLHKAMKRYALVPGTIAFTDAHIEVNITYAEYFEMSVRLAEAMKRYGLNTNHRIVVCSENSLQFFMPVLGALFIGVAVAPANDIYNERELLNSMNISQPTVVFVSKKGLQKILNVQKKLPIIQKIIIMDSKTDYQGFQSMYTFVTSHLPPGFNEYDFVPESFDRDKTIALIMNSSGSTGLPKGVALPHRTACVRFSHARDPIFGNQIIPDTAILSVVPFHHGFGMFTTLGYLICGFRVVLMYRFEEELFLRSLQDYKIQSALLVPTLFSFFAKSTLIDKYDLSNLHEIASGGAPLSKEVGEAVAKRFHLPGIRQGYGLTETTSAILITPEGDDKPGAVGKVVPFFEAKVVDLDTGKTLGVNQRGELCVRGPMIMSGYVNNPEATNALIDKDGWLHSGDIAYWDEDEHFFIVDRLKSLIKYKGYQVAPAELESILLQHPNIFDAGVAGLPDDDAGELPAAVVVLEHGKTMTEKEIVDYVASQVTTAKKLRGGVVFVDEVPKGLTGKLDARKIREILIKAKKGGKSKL
#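 Biochemical qHTS of compounds, final roughly 60 µM downward over six points, against 10 nM purified firefly luciferase using Km concentrations of substrates (10 uM D-luciferin, 10 uM ATP) in Tris acetate pH 7.5 buffer; luminescence output.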
# Rab9 prom act = activators of Rab9 promoter. Huh7 Rab9 promoter-luciferase reporter, luminescence, 24 h. 320,000 compounds, 2.8% hits. Potency, µM (titrated, usually from 9.22 µM), hits mostly activators. AID 485297; note: nearly all actives have a fitted effect of over 60% in size
#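 Huh7 reporter line, Rab9 promoter upstream of luciferase. Compound exposure 24 h at 37 °C in reduced-serum medium with 10% FBS. Read-out: luminescence.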
# SMN2 splice up = increases expression of the SMN2 splice variant; HEK293 SMN2-luciferase splicing reporter, luminescence, 30-36 h; Potency, µM (series often up to 46.1 µM), most hits filed as activators; 210,000 compounds, 2.8% hits; note: nearly all actives have a fitted effect of over 55% in size
#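 HEK293 cells carry an SMN2 minigene-luciferase reporter in which exon 7 inclusion puts luciferase in frame. Cells were seeded at 2000 cells/well, attached for 10-12 hours, then exposed to compounds for 30-36 hours at 37C before ONE-Glo luminescence.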
# NPC1 prom act = activators of NPC1 promoter | Potency, µM (highest dose often 9.22 µM), actives largely listed as activators | 320,000 compounds, 2.4% hits | Huh7 NPC1 promoter luciferase reporter, 24 h | AID 485313; note: nearly all actives have a fitted effect of over 60% in size
#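 In 1536-well qHTS, Huh7 cells harboring an NPC1 promoter–luciferase construct received compound for 24 h; activation was quantified by luminescence following luciferase reagent addition.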
# A number is an active result; – = inactive; ? = inconclusive; · = not tested or not shown; [ ] = dose if it differs, or a comment. Most compounds without a hit are left out; they make up all but 9.4% or so of the library. Calls come from the whole dose curve; as a rule, active = well fitted curve in the direction sought with a large enough effect; inconclusive = small, poorly fitted or top-dose-only effect, or another doubt; inactive = no such curve, though single readings can be large; an effect the other way counts as inactive or inconclusive.
SMILES,ELG1 repair inh,ELG1 genotoxic,FLuc modulator,Rab9 prom act,SMN2 splice up,NPC1 prom act
CN(CC(=O)Nc1ccc(F)cc1)C(=O)C1CCN(S(=O)(=O)c2ccc3c(c2)OCCO3)CC1,–,–,–,–,·,–
CCOC(=O)/C(C#N)=C/c1ccc(SC)cc1,–,–,13µM,–,–,–
CCCCOc1ccccc1C1CC(=O)Nc2ccc3ccccc3c21 (centres undefined),·,·,–,·,–,·
COc1ccc(CCNC(=O)c2cc3c(=O)n(C)c4cc(Cl)ccc4c3s2)cc1OC,·,·,–,·,–,·
Oc1ccc2ccccc2c1/C=C\c1ccc2c(Br)cc(Br)c(O)c2n1,·,·,·,·,–[9.22 µM],·
CC(=O)Nc1ccc(-c2csc(Nc3cc(C)ccn3)n2)cc1,?,–,15µM,–,–,?
Cc1cccc2sc(NNC(=O)c3cc(-c4cccs4)nc4ccccc34)nc12,?,–,–,–,–,–
COc1cccc2[nH]c3c(N4CCc5ccccc5C4)ncnc3c12,13µM,–,–,–,·,–
Cn1ncc(Cl)c1C(=O)Nc1nc2ccc(Cl)cc2s1,?,?,2.1µM,?,3.5µM,3.2µM
CCCCOc1ccc(C(=O)N/N=C/c2cn[nH]c2-c2ccc(OC)c(OC)c2)cc1,?,–,12µM,–,–,–
CCN(CC)C(=O)Cn1c(=O)n(-c2ccc(Cl)c(Cl)c2)c(=O)c2c(C)c(C(=O)N(CC)CC)sc21,·,·,–,·,·,·
CC1=C(C(=O)OCc2ccc(C)cc2)C(c2cccc(F)c2F)CC(=O)N1 (centres undefined),·,·,–,·,–,·
O=C(CC(Nc1ccc(F)cc1)C(=O)O)c1ccccc1 (centres undefined),?,1µM,1.1µM,1.3µM,13µM,1.1µM
CCOc1ccc(C(=O)c2cn(Cc3ccc(OC)cc3)c3cc(OC)c(OC)cc3c2=O)cc1,·,·,–,·,–,·
COc1ccc(NC(=S)Nc2cnc3ccccc3c2)c(OC)c1,?,–,6µM,–,–,–
O=C(Nc1ccccc1C(F)(F)F)N1CCC(CN2CCc3ccccc3C2)CC1,·,·,–,·,·,·
CCc1c(C)sc(NC(=O)c2cc(C)no2)c1C#N,?,–,13µM,–,–,–
CCOC(=O)Nc1cc(Br)c2c(c1)OCCO2,?,23.1µM,?,–,·,–
O=C(NC1CC1)c1cc2c(s1)-c1ccccc1OC2,–,?,12µM,–,–,–
Cc1noc(NC(=O)c2ccccc2)c1C#N,–,–,–,–,–,–
CCc1ccc(NC(=O)C2CCN(c3nnc(-n4c(C)ccc4C)s3)CC2)cc1,·,·,–,·,–,·
CCOc1ccc(NC(=S)NC(=O)c2ccco2)cc1,?,–,10.7µM,1.41µM,·,2µM
Cc1ccc(CN(Cc2cccn2-c2nnc(N3CCCC3=O)s2)C(=O)Nc2ccccc2Cl)cc1,·,·,–,·,–,·
Cc1ccc(C(=O)CSc2nc3cc(S(=O)(=O)N4CCOCC4)ccc3o2)cc1,–,–,–,–,–,–
COc1ccccc1NC(=O)C1=C(C)Nc2nc(SCc3ccccc3)nn2C1c1cccs1 (centres undefined),·,·,–,·,–,·
SMILES,ELG1 repair inh,ELG1 genotoxic,FLuc modulator,Rab9 prom act,SMN2 splice up,NPC1 prom act
Cc1cc(C)n(-c2nc3ccccc3nc2N2CCN(c3cccc(C(F)(F)F)c3)CC2)n1,·,·,–,·,–,·
CC(C)c1ccc(/C=N/N2CCCCC2)cc1,?,?,1.51µM,3.16µM,?,–
O=C(NCCc1ccccc1)c1ccc([N+](=O)[O-])cc1,?,?,3µM,0.45µM,11µM,0.4µM
O=C(c1ccccc1)c1ccc(OCC(O)CN2CCN(S(=O)(=O)N3CCCCC3)CC2)cc1 (centres undefined),18µM,–,–,–,–,–
O=C(O)COc1ccc2c(c1)CCCC2,–,–,–,–,–,–
COc1ccc2c(c1)oc(=O)c1cc(OC)ccc12,?,10µM,3µM,2.5µM,·,2.5µM
CN1CCN(c2ncc3nc(-c4ccc(Cl)cc4)c(=O)n(CCC#N)c3n2)CC1,·,·,·,·,–,·
CC(NC(=O)CCc1nnc(-c2ccc(-c3ccccc3)cc2)o1)c1nc2ccccc2[nH]1 (centres undefined),?,–,10.7µM,–,·,–
C/C(=N\Nc1cc(C)nc(NCc2ccccc2)n1)c1cccc([N+](=O)[O-])c1,–,–,12µM,–,·,–
CCOC(=O)c1cc2c(C)n(-c3ccc(OCC)cc3)c(C)c2ccc1=O,–,–,17µM,–,–,–
CCC(C)NC(=O)c1cc2cc3ccc(OC)cc3nc2s1 (centres undefined),?,?,3.01µM,0.355µM,12.6µM,0.562µM
O=C(Nc1nnc(SCC(=O)N2CCCc3ccccc32)s1)c1ccccc1,?,–,1.5µM,?,11µM,?
CCC(C(=O)C(C)C(O)C(C)CCc1ccc(C)c(O)c1C(=O)O)C1OC(CC)(C2CC[C@@](O)(CC)C(C)O2)CC1C (some centres undefined),·,·,·,·,–,·
O=C(c1ccc(Cn2c(=S)[nH]c3ccccc3c2=O)cc1)N1CCN(c2ccccn2)CC1,10.3µM,–,–,–,–,–
CCN(CC)c1nn2c(=O)c(C(=O)NCCc3ccc(C)cc3)cnc2s1,·,·,–,·,·,·
Cc1cc(C=C2C(=O)c3ccccc3C2=O)c(C)n1-c1ccc(C(=O)O)cc1,–,–,19µM,–,·,–
CCOc1ccccc1Nc1nc(-c2cccc(Cl)c2)c2c(n1)-c1ccccc1OC2,·,·,10.7µM,·,·,·
N#C/C(=C\c1ccc(O)c(O)c1)C(=O)Nc1ccccc1,?,?,?,–,22µM,–
COC(=O)c1cc(Cl)ccc1NC(=O)Cn1c(C)cc(C)c(C#N)c1=O,·,·,–,·,–,·
Cn1nccc1C(=O)N/N=C/c1cccnc1,–,–,–,–,·,–
NC(N)=NC(N)=Nc1ccc(S(=O)(=O)O)cc1,·,·,·,·,–[9.22 µM],·
Cc1ccc(-c2nc(NC(=O)c3nn(C)cc3[N+](=O)[O-])sc2C)cc1C,9.2µM,–,–,–,–,–
CCOc1ccccc1NC(=O)Cn1c(=O)n(CCCC(=O)NCCOC)c(=O)c2cc(OC)c(OC)cc21,·,·,–,·,–,·
CCOc1ccc(-c2nc(SC(C(C)=O)C(=O)N(C)C)c3c(=O)n(C)c(=O)n(C)c3n2)cc1 (centres undefined),·,·,–,·,·,·
CCOc1ccc(CC(=O)Nc2c(C(=O)Nc3ccc(OC)cc3OC)oc3ccccc23)cc1,·,·,–,·,–,·
SMILES,ELG1 repair inh,ELG1 genotoxic,FLuc modulator,Rab9 prom act,SMN2 splice up,NPC1 prom act
CC(C)OCCCNC(=O)c1cn(C)c2ccc(S(=O)(=O)N3CCCCCC3)cc2c1=O,·,·,–,·,?,·
C=CCn1c(SCc2ccccc2)nc2scc(-c3ccc(C)o3)c2c1=O,–,–,–,–,–,–
COc1ccc(/C=C/C(=O)N2CCC(c3ccccc3)C2)cc1 (centres undefined),–,–,19µM,–,–,–
O=C(Nc1nnc(-c2ccccc2)s1)c1ccccc1F,?,?,10.7µM,1.12µM,·,2.51µM
Cc1ccccc1/C=N/NC(=O)c1cccnc1,–,–,?,–,·,–
Cc1ccccc1OCC(=O)Nn1c(COc2ccccc2)nc2ccccc2c1=O,–,–,27µM,–,–,–
Cc1ccccc1-c1nnc(-c2ccc(Br)cc2)o1,?,9.2µM,?,?,?,?
O=c1[nH]c(CN2CCN(c3ccc(O)cc3)CC2)nc2scc(-c3ccc(Cl)cc3)c12,?,–,–,–,–,–
O=C(NCc1ccco1)c1cccn2c(=O)c3cc4ccccc4cc3nc12,–,?,–,–,?,–
CCc1nn(C(CC)C(=O)NCc2ccc(OC)c(OC)c2)c(=O)c2cc3oc(C)cc3n12 (centres undefined),·,·,–,·,–,·

# Screening data as filed in PubChem BioAssay.
